Columns and labels:
[1] = target: Ephrin type-A receptor 5 (Homo sapiens) (UniProt P54756); conditions: at 1 µM
[2] = target: Ephrin type-A receptor 5 (Homo sapiens) (UniProt P54756); conditions: at 10 µM
[3] = target: Ephrin type-A receptor 7 (Homo sapiens) (UniProt Q15375); conditions: at 1 µM
[4] = target: Ephrin type-A receptor 7 (Homo sapiens) (UniProt Q15375); conditions: at 10 µM
[5] = target: T1, Ephrin type-B receptor 4 (Homo sapiens) (UniProt P54760); conditions: at 1 µM
T1 sequence (whole entry): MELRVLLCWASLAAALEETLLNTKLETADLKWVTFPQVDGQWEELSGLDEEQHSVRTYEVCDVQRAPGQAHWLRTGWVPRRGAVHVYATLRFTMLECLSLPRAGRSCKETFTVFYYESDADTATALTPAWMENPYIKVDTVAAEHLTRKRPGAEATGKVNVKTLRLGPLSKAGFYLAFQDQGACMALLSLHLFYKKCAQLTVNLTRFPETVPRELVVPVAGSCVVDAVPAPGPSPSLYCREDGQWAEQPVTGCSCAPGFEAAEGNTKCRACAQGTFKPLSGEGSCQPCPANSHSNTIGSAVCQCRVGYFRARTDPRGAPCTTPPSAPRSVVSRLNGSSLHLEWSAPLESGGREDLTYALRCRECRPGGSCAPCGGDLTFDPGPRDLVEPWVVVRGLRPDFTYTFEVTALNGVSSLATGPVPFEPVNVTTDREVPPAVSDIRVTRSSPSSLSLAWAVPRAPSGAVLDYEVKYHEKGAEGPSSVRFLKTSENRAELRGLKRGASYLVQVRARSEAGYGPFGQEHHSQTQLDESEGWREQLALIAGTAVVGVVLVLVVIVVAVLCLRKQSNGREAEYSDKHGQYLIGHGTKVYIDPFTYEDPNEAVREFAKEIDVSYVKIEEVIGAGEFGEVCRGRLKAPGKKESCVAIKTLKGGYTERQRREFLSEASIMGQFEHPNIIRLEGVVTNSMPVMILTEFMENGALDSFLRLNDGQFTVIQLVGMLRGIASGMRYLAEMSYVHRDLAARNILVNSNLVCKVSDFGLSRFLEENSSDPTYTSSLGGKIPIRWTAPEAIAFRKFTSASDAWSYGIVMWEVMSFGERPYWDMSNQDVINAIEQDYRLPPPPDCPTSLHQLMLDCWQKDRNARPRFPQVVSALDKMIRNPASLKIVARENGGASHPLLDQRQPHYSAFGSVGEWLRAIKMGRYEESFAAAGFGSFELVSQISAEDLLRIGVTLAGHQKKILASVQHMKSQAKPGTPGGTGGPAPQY

[6] = target: T1, Ephrin type-B receptor 4 (Homo sapiens); conditions: at 10 µM
[7] = target: Receptor tyrosine-protein kinase erbB-4 (Homo sapiens) (UniProt Q15303); conditions: at 1 µM
[8] = target: Receptor tyrosine-protein kinase erbB-4 (Homo sapiens) (UniProt Q15303); conditions: at 10 µM
[9] = target: Focal adhesion kinase 1 (Homo sapiens) (UniProt Q05397); conditions: at 1 µM
Focal adhesion kinase 1 (Homo sapiens), sequence (Q05397 2-1052 limits assumed): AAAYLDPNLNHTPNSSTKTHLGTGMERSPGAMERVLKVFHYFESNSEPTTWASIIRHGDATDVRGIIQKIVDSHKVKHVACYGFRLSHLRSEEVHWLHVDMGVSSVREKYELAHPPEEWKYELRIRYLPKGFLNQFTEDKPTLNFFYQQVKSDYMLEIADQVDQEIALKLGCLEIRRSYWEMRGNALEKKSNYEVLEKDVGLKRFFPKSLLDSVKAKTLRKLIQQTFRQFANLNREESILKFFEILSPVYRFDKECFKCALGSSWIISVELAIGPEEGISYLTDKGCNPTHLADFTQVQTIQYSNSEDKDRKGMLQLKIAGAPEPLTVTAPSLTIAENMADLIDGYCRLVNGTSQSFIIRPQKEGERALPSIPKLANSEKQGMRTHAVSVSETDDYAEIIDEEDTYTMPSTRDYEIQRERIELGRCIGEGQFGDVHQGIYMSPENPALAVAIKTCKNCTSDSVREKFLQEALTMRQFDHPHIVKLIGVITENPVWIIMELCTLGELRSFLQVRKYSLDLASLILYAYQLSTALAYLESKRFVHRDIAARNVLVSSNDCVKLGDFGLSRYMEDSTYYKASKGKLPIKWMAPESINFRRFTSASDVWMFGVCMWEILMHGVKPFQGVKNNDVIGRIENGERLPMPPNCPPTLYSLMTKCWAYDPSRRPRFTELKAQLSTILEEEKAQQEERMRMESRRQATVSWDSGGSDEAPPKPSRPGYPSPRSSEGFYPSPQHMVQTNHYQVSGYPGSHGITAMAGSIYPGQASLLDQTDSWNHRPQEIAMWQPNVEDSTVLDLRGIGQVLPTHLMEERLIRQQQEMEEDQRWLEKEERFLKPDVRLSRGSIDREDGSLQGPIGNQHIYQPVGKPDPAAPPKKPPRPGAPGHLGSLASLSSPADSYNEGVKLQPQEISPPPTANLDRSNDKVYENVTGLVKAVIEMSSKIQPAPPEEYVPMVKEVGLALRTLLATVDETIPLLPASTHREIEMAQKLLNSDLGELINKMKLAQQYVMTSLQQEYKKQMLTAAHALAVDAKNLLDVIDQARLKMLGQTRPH

Receptor tyrosine-protein kinase erbB-4 (Homo sapiens), sequence (Q15303 whole entry): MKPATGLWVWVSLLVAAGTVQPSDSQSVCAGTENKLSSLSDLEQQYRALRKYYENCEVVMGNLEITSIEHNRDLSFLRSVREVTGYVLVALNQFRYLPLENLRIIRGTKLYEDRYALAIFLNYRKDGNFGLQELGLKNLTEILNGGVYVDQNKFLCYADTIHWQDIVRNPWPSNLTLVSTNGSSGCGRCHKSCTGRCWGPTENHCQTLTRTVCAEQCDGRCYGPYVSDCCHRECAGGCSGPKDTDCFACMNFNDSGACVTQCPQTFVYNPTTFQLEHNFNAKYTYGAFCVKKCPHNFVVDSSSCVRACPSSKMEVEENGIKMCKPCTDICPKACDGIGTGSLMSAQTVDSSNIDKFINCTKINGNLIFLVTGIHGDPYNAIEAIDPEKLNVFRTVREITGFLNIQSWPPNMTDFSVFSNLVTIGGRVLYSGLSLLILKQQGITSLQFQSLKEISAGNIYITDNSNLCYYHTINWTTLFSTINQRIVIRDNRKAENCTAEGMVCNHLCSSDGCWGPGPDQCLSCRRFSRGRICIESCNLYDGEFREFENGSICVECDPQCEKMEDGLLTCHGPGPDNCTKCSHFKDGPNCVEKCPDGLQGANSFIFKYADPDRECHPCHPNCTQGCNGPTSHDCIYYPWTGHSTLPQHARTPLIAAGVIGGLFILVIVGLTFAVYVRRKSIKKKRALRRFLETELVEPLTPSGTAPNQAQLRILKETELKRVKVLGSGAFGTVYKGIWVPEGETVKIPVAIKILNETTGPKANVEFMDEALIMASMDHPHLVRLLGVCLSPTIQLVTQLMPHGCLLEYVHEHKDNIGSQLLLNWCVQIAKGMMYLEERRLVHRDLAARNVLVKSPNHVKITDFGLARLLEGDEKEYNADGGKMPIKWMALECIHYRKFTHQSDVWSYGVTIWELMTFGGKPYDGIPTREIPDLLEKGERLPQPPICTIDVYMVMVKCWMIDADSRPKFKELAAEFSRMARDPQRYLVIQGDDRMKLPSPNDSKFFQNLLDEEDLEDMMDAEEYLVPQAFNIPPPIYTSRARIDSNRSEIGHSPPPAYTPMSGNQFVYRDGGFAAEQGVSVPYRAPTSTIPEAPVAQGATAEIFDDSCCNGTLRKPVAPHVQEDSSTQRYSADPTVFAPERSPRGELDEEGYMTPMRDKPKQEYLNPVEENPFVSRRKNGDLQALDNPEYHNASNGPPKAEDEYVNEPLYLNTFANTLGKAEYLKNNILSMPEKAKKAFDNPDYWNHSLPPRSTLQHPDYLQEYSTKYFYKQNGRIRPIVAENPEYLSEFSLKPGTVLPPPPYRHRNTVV
Ephrin type-A receptor 5 (Homo sapiens), sequence (P54756 whole entry): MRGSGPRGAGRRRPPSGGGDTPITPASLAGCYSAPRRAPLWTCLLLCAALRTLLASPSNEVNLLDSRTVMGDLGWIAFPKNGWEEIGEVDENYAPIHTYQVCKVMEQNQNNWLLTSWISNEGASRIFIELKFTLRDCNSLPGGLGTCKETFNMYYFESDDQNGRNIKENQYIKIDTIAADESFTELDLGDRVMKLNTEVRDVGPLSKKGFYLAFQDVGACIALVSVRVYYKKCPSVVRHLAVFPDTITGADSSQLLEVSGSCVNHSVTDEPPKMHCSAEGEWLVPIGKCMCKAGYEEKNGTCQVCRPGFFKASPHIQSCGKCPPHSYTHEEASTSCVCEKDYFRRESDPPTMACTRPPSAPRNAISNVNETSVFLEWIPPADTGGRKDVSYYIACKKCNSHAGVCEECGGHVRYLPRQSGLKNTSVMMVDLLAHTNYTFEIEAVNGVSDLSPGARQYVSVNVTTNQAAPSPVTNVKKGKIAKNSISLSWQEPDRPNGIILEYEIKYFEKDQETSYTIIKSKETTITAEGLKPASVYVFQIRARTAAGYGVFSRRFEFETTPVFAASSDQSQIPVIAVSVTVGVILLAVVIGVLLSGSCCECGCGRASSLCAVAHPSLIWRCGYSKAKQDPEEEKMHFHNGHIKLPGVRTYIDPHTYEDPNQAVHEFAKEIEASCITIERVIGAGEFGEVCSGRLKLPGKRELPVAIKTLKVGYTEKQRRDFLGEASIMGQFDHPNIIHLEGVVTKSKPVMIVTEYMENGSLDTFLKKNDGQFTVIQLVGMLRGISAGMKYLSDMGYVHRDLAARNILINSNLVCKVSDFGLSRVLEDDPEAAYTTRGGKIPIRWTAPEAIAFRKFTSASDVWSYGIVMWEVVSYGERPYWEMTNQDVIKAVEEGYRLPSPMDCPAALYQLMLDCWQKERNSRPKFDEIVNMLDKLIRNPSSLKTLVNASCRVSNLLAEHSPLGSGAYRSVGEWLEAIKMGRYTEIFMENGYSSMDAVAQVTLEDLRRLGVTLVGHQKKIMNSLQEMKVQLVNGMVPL
Ephrin type-A receptor 7 (Homo sapiens), sequence (Q15375 28-998 limits assumed): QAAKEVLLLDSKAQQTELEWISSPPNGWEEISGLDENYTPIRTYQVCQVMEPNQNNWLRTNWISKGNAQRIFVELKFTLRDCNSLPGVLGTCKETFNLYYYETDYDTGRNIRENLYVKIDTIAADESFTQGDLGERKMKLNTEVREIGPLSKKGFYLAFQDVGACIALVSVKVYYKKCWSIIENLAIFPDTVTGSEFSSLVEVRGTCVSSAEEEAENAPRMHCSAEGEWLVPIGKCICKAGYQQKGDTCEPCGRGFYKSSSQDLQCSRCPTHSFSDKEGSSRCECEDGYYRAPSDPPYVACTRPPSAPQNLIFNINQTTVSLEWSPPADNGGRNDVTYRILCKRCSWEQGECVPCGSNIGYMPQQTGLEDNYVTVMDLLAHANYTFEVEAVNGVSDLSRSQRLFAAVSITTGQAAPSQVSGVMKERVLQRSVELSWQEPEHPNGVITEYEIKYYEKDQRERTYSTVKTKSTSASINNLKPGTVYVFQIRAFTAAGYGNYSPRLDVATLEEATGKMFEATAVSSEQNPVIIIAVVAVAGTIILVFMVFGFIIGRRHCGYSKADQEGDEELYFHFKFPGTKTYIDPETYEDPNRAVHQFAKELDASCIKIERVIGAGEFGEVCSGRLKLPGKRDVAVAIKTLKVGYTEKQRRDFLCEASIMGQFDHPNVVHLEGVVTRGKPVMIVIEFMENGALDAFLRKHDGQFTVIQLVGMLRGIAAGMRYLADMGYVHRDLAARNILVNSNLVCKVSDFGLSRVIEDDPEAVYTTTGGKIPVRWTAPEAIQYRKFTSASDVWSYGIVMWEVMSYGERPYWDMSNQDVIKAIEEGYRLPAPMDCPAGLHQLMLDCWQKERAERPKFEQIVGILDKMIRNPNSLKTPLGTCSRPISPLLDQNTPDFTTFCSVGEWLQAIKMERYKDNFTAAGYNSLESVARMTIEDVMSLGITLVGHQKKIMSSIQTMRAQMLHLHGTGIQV

With `N#CC(C#N)=C(N)/C(C#N)=C/c1ccc(O)cc1` the residual activity [1] was 125%, the residual activity [2] was 96% and the residual activity [3] was 91%. The residual activity [4] was 81%, the residual activity [5] was 116% and the residual activity [6] was 119%. It also gave a residual activity [7] of 95%, a residual activity [8] of 76% and a residual activity [9] of 132%.
